The source of these data is PubChem BioAssay (NCI).

Some test systems named below: NCI-H23 lung; NCI-H226 lung; NCI-H322M lung; HOP-62 NSCLC; NCI-H460 lung; HOP-92 NSCLC; A549/ATCC NSCLC; 786-0 renal; COLO 205 colon.
What all share (assay): NCI-60 one-dose screen, 48 h (100 = growth as untreated, 0 = no growth, -100 = all killed)
Holding throughout (conditions): 10 µM unless noted

The structures appear in SMILES notation. Compounds without any hit were thinned out: in the full panel of roughly 83,000, 20% have a hit.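 In brief: 96-well plates, 48 h treatment, single concentration, percent growth endpoint.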 A number with no mark means an inactive call. Active and inactive are the calls of the source. Rule for the calls: active = growth percent below 10; inactive = the rest.

Consider `Nc1ncnc2c1CN(Cc1ccccc1)CC2`, for which the growth in the assay on NCI-H23 lung was 98.3%; in the assay with NCI-H226 lung it was 113%; in the assay on NCI-H322M lung, 117%; in the assay with HOP-62 NSCLC it was 106%; with NCI-H460 lung it was 107%; with HOP-92 NSCLC it was 87.5%. For the same compound, the growth in the assay on A549/ATCC NSCLC was 90.3%; in the assay with 786-0 renal it was 101%; with COLO 205 colon it was 115%.

For `CC(=O)Nc1cc2c3c(cccc3c1)-c1ccccc1-2`, the growth with NCI-H23 lung is 89.1%; in the assay on NCI-H226 lung, 37.4%; with NCI-H322M lung it was 79.9%; with HOP-62 NSCLC, 103%; in the assay with NCI-H460 lung, 64.4%; in the assay on HOP-92 NSCLC it was 78.9%. Moreover, the growth is 34% in the assay on A549/ATCC NSCLC, 50.4% with 786-0 renal and 107% in the assay with COLO 205 colon.

Turning to `O=C1/C(=C\c2coc3ccccc3c2=O)c2ccccc2N1c1c(Cl)cccc1Cl`, the growth with NCI-H23 lung is 55.4%; with NCI-H226 lung, 90.7%; in the assay with NCI-H322M lung it was 73.7%; in the assay on HOP-62 NSCLC it was 68.2%; in the assay with NCI-H460 lung it was 19%; in the assay on HOP-92 NSCLC it was 32.1%. The growth with A549/ATCC NSCLC was 26.6%; in the assay on 786-0 renal, 27%; in the assay on COLO 205 colon, 55.3%.

For `Cc1sc2nc3c4ccccc4c(NCCCN(C)C)nn3c(=O)c2c1C`, the growth with NCI-H23 lung was 60.9%; in the assay on NCI-H226 lung it was 42.8%; in the assay on NCI-H322M lung it was 83.1%; with HOP-62 NSCLC, 61.7%; with NCI-H460 lung, 23.6%; in the assay with HOP-92 NSCLC, 29%. Further, the growth in the assay on A549/ATCC NSCLC was 15%; in the assay with 786-0 renal, 55.7%; in the assay on COLO 205 colon it was -57.4% (active).

For the compound `Cc1cc(C)nc(NS(=O)(=O)c2ccc(Nc3nc4nc(SCc5ccccc5)nc(-c5ccc(O)cc5)c4c(=O)[nH]3)cc2)n1`, the growth with NCI-H23 lung is 106%; in the assay on NCI-H226 lung it was 93.8%; with NCI-H322M lung, 111%; with HOP-62 NSCLC, 93.4%; in the assay on NCI-H460 lung it was 107%; in the assay with HOP-92 NSCLC, -9.71% (active). The values for the growth with A549/ATCC NSCLC, with 786-0 renal and in the assay on COLO 205 colon were 98%, 97% and 103%, respectively.

As to `CCCCCCC(CC#N)(CCC)CCCC` (stereo not given), the growth is 110% in the assay with NCI-H23 lung; 96.7% in the assay with NCI-H226 lung; 113% with NCI-H322M lung; 111% in the assay with HOP-62 NSCLC; 98.9% with NCI-H460 lung; 73.9% with HOP-92 NSCLC. The growth in the assay with A549/ATCC NSCLC is 103%; in the assay with 786-0 renal it was 108%; with COLO 205 colon, 129%.

Regarding `Cc1ccc2nc(SCC(=O)Nc3ccc(-c4nc5ccccc5s4)c(Cl)c3)[nH]c2c1`, the growth in the assay with NCI-H23 lung is 109%; in the assay with NCI-H226 lung it was 98.7%; in the assay with NCI-H322M lung, 101%; with HOP-62 NSCLC it was 114%; with NCI-H460 lung, 116%; with HOP-92 NSCLC, 98%. In addition, the values for the growth in the assay on A549/ATCC NSCLC, with 786-0 renal and with COLO 205 colon were 98.3%, 98.1% and 107%, respectively.

Consider `Cc1ccc2nc(-c3ccc(N(C)C)c(Br)c3)cn2c1`, for which the growth in the assay on NCI-H23 lung was 92%; in the assay with NCI-H226 lung, 98.4%; in the assay on NCI-H322M lung it was 120%; in the assay with HOP-62 NSCLC, 93.4%; in the assay with NCI-H460 lung, 40.3%; with HOP-92 NSCLC it was 126%. Moreover, the growth in the assay on A549/ATCC NSCLC is 98.9%; in the assay with 786-0 renal, 87.8%; in the assay with COLO 205 colon, 89.3%.

On to `CCOC(=O)C(Br)=P(c1ccccc1)(c1ccccc1)c1ccccc1`, for which the growth is 109% with NCI-H23 lung; 104% in the assay with NCI-H226 lung; 99.4% in the assay with NCI-H322M lung; 114% with HOP-62 NSCLC; 116% with NCI-H460 lung; 101% in the assay on HOP-92 NSCLC. The growth with A549/ATCC NSCLC is 106%; in the assay on 786-0 renal, 103%; with COLO 205 colon, 103%.

In the case of `CCOC(=O)c1cnc2c(C)cc(C)cc2c1NCCCN(C)C`, the growth in the assay with NCI-H23 lung is 35.2%; in the assay with NCI-H226 lung it was 36.1%; with NCI-H322M lung, 20.9%; with HOP-62 NSCLC, 21.4%; with NCI-H460 lung, 10.1%; in the assay with HOP-92 NSCLC it was 4.88% (active). Moreover, the growth in the assay on A549/ATCC NSCLC was 1.69% (active); in the assay with 786-0 renal it was 29.2%; in the assay on COLO 205 colon it was 17.4%.

In the case of `COC(=O)[C@H](Cc1cnc[nH]1)NC(=O)[C@@H](NC(=O)Nc1cc(C(F)(F)F)cc(C(F)(F)F)c1)C(C)C`, the growth in the assay on NCI-H23 lung was -70.6% [100 µM] (active); in the assay with NCI-H226 lung it was -44.1% [100 µM] (active); with NCI-H322M lung it was -94.9% [100 µM] (active); in the assay with HOP-62 NSCLC it was -92.5% [100 µM] (active); in the assay on NCI-H460 lung it was -42.5% [100 µM] (active); in the assay on HOP-92 NSCLC it was -96.7% [100 µM] (active). For the same compound, the growth in the assay with A549/ATCC NSCLC is -70.8% [100 µM] (active); in the assay with 786-0 renal, -90.7% [100 µM] (active); with COLO 205 colon it was -82.6% [100 µM] (active).

For `COc1ccc(C2CC(c3ccc4c(c3)OCO4)=NN2C=O)cc1` (stereo not given), the growth in the assay with NCI-H23 lung is 100%; in the assay on NCI-H226 lung it was 87.6%; in the assay with NCI-H322M lung, 107%; with HOP-62 NSCLC, 102%; with NCI-H460 lung it was 102%; with HOP-92 NSCLC, 89.2%. The growth was 95.8% in the assay on A549/ATCC NSCLC, 89.5% in the assay with 786-0 renal and 115% in the assay with COLO 205 colon.

In the case of `OC(c1ccccc1)C(NCc1ccccc1)c1ccccc1` (stereo not given), the growth is 93.5% in the assay on NCI-H23 lung; 97.7% with NCI-H226 lung; 97.8% in the assay on NCI-H322M lung; 90.5% in the assay with HOP-62 NSCLC; 100% in the assay on NCI-H460 lung; 71.8% with HOP-92 NSCLC. For the same compound, the growth was 101% with A549/ATCC NSCLC, 87.2% with 786-0 renal and 116% in the assay on COLO 205 colon.

For the compound `C1=C(Cc2ccccc2)n2cnc3ncnc(c32)S1`, the growth in the assay on NCI-H23 lung was 61.3%; in the assay with NCI-H226 lung it was 53.7%; in the assay on NCI-H322M lung, 73%; in the assay on HOP-62 NSCLC, 39.9%; in the assay with NCI-H460 lung, 83.8%; with HOP-92 NSCLC it was 56.6%. Moreover, the growth in the assay with A549/ATCC NSCLC is 87.3%; in the assay with 786-0 renal, 29.3%; with COLO 205 colon, 82%.

In the case of `COc1cccc(/C=N/Nc2nc3ccccc3s2)c1OC`, the growth in the assay with NCI-H23 lung was 101%; in the assay on NCI-H226 lung, 83.3%; with NCI-H322M lung, 76%; with HOP-62 NSCLC, 68.8%; in the assay with NCI-H460 lung, 34.5%; with HOP-92 NSCLC it was 74.5%. For the same compound, the growth in the assay with A549/ATCC NSCLC was 69.1%; with 786-0 renal it was 82.1%; with COLO 205 colon, 71.6%.
